From PubChem BioAssay (Tox21) come the findings set out here.

“And” between values parts separate entries of the source, which are not always exact repeats. Identical values can stand only once. Inconclusive results are not listed. Some structures have more than one record in an assay (separate samples or runs), and their calls can disagree. The source made the active and inactive calls. Unless noted, calls follow the shape of the dose curve; as a rule, active = well fitted curve in the direction sought with a large enough effect in the repeat runs; inconclusive = weak or mixed curves; inactive = no such curve, though single readings can be large; an effect the other way counts as inactive or inconclusive.

The nature of experiment [1]: A CellTox Green Cytotoxicity Assay to monitor cytotoxicity in HepG2 cells - 8 hour (AID 1224890). Also: nearly all actives have a fitted effect of over 45% in size. The method in brief: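 Real-time, homogeneous cytotoxicity readout: dead-cell DNA staining by CellTox Green in HepG2 monolayers, fluorescence measured at timed intervals up to 40 h of continuous compound exposure.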
Experiment [2] is described as follows: qHTS assay to identify small molecule antagonists of the androgen receptor (AR) signaling pathway using the MDA cell line in the presence of 0.5 nM R1881 - cell viability counter screen (AID 1259242). Also: nearly all actives have a fitted effect of over 45% in size. Also: potency is read from the fitted curve at half-maximal effect. The method in brief: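 Cytotoxicity toward MDA-kb2 cells is measured by CellTiter-Fluor live-cell protease fluorescence after 16 hr compound exposure at 37C in the presence of 0.5 nM R1881 stimulator.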

Experiment [3] can be described thus: qHTS assay to identify small molecule HDAC inhibitors (AID 1259364). Also: nearly all actives have a fitted effect of over 45% in size. Also: potency is read from the fitted curve at half-maximal effect. The method in brief: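 Homogeneous cell-based luminescent assay of endogenous class I/II HDAC activity; HCT-116 cells, 2 h compound exposure, 30 min HDAC-Glo development at RT.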
The nature of experiment [4]: qHTS assay to identify small molecule agonists of the sonic hedgehog signaling (Shh) pathway - cell viability counter screen (AID 1259366). Also: nearly all actives have a fitted effect of over 50% in size. A digest of the protocol: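 Fluorescence from CellTiter-Fluor reports live cells in this counter screen. NIH/3T3-derived Gli1-Luc reporter cells receive test compounds for 24hr at 37C; reagent goes in at 23hr.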
(In qHTS, concentration-response curves come from the screen itself.)

The nature of experiment [5]: qHTS assay to identify small molecule antagonists of the sonic hedgehog signaling (Shh) pathway - cell viability counter screen (AID 1259367). Also: nearly all actives have a fitted effect of over 55% in size. Also: potency is read from the fitted curve at half-maximal effect. The method in brief: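 NIH/3T3-derived Gli1-Luc reporter cells (2,000 per well) rested 4 hr at 37 C, then received DMSO compounds plus conditioned medium. After 23 hr of treatment, CellTiter-Fluor was added for 1 hr at 37C and fluorescence read.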

The nature of experiment [6]: qHTS assay to identify small molecule agonists of the sonic hedgehog signaling (Shh) pathway (AID 1259368; calls by dose curve;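 also: NIH/3T3-derived 3T3Gli1-Luc cells carrying a stable Gli1-driven firefly luciferase reporter; series mostly up to about 92 µM; nearly all actives have a fitted effect of over 15% in size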). The method in brief:
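Steps: seed 3T3 Gli1-Luc cells, incubate 4 hr at 37 C, pin-transfer compounds in DMSO alongside a positive control, incubate 24 hr, add luciferase detection reagent, wait 30 min at room temperature, read luminescence.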

Experiment [7] can be described thus: qHTS assay to identify small molecule antagonists of the sonic hedgehog signaling (Shh) pathway (AID 1259369; calls by dose curve; also: nearly all actives have a fitted effect of over 45% in size; also: potency is read from the fitted curve at half-maximal effect). The method in brief:
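Inhibition of Shh signalling is measured as reduced Gli1-response-element firefly luciferase output in an NIH/3T3-derived stable reporter clone stimulated with conditioned medium for 24hr.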

Experiment [8] has as its target Estrogen receptor beta (Homo sapiens) (UniProt Q92731). Description: qHTS assay to identify small molecule agonists of the estrogen receptor beta (ER-beta) signaling pathway (AID 1259377; active = well fitted activation curve with a large enough effect in the signal ratio in the repeat runs, not every such curve was filed as active; the % refers to the signal ratio; also: potency is read from the fitted curve at half-maximal effect). A digest of the protocol: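 Screening used GripTite ER-beta-UAS-bla cells held in 2% charcoal-stripped FBS medium. After overnight (16 hr) compound incubation at 37C, beta-lactamase activity was detected with a FRET substrate by fluorescence.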

Experiment [9] has the same target. Put plainly: qHTS assay to identify small molecule antagonists of the estrogen receptor beta (ER-beta) signaling pathway (AID 1259378; active = well fitted inhibition curve with a large enough effect in the signal ratio in the repeat runs, not every such curve was filed as active; the % refers to the signal ratio). The method in brief: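 ER-beta-UAS-bla HEK293T (GripTite) cells in 2% charcoal-stripped FBS medium were preincubated 6 hr at 37C, dosed with compound, then stimulated with 1 nM E2 (final) for 16 hr; beta-lactamase reporter read by B/G FRET fluorescence after 2 hr substrate loading.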

Experiment [10] is described as follows: qHTS assay to identify small molecule agonists of the estrogen receptor beta (ER-beta) signaling pathway - cell viability counter screen (AID 1259380). Also: nearly all actives have a fitted effect of over 30% in size. The method in brief: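 Same-well viability counter screen. Cells: ER-beta-UAS-bla HEK293T, plated 6 hr before compound, in 2% charcoal-stripped FBS. Compound exposure 16 hr, 37C; viability by CellTiter-Glo luminescence after 30 min at room temperature.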

Experiment [11] is described as follows: qHTS assay to identify small molecule antagonists of the estrogen receptor beta (ER-beta) signaling pathway - cell viability counter screen (AID 1259382). Also: series mostly up to about 92 µM; nearly all actives have a fitted effect of over 55% in size. A digest of the protocol:
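Following a 6 hr plating period, HEK293T cells carrying a UAS-driven beta-lactamase reporter under ER-beta control received compounds and 1nM E2 (final). After 16 hr at 37C and 2 hr substrate loading, CellTiter-Glo luminescence indicated viability.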

Experiment [12] in a line: qHTS assay to identify small molecule agonists or antagonists of the thyroid stimulating hormone receptor (TSHR) signaling pathway - wild type cell line counter screen (AID 1259384; calls by dose curve). A digest of the protocol:
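Wild-type HEK293 cells were plated 18 h at 37 C/5% CO2, pin-dosed with compound plus Ro20-1724 medium, held 30 min at room temperature, then given cAMP-d2 and anti-cAMP-cryptate; fluorescence was read after 1 h. Fifteen concentrations, triplicate.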

Experiment [13] has as its target Thyrotropin receptor (Homo sapiens) (UniProt P16473). Put plainly: qHTS assay to identify small molecule antagonists of the thyroid stimulating hormone receptor (TSHR) signaling pathway (AID 1259385; calls by dose curve; also: nearly all actives have a fitted effect of over 20% in size). A digest of the protocol: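 TSHR-HEK293 cells were plated and held 18 h at 37C/5% CO2, then given compound plus Ro20-1724 and stimulated with TSH at 1.5 ng/mL final. After 30 min at room temperature, cAMP was detected with cAMP-d2/anti-cAMP-cryptate (1 h) by fluorescence.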

Experiment [14] addresses Estrogen receptor (Homo sapiens) (UniProt P03372). Put plainly: qHTS assay to identify small molecule antagonists of the estrogen receptor alpha (ER-alpha) signaling pathway using the BG1 cell line in the presence of 0.1 nM 17-beta-estradiol (AID 1259244). Also: nearly all actives have a fitted effect of over 50% in size. Also: potency is read from the fitted curve at half-maximal effect. A digest of the protocol: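 After 5 days in hormone-depleted medium (charcoal-stripped serum, no phenol red), VM7Luc4E2 cells were seeded, incubated 24 h, then co-treated with compound and 0.1 nM (final) estradiol for 22 h before luminescence detection.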

The nature of experiment [15]: qHTS assay to identify small molecule HDAC inhibitors - cell viability counter screen (AID 1259365). Also: series mostly up to about 92 µM; nearly all actives have a fitted effect of over 50% in size. The method in brief:
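To flag cytotoxic hits, 1,500 wild-type HCT-116 cells per well, plated the day before, receive test compounds for 2hr at 37 C before CellTiter-Glo reagent and a luminescence read.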

Experiment [16] deals with Estrogen receptor (Homo sapiens) (UniProt P03372). Put plainly: qHTS assay to identify small molecule agonists of the estrogen receptor alpha (ER-alpha) signaling pathway in the presence of an antagonist (AID 1259383; calls by dose curve; also: top concentration of the series differs between compounds; nearly all actives have a fitted effect of over 15% in size). A digest of the protocol: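 Cells are hormone-deprived for 5 days (charcoal-stripped FBS, no phenol red), plated for 24hr, spiked with 10.0nM ICI-182,780, then dosed at 15 concentrations. After 22hr at 37C, ONE-Glo luminescence reports ERE-luciferase activity.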

A short description of experiment [17]: qHTS assay to identify small molecule agonists of the androgen receptor (AR) signaling pathway in the presence of an antagonist - cell viability counter screen (AID 1259379). Also: nearly all actives have a fitted effect of over 25% in size. Also: potency is read from the fitted curve at half-maximal effect. The method in brief: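 Fluorescence from CellTiter-Fluor, added after 15 hr and read 1 hr later, gave cell viability. Cells were MDA-kb2 exposed to compounds (15 concentrations) in the presence of 3.0uM nilutamide at 37C, 0% CO2.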

A short description of experiment [18]: qHTS assay to identify small molecule phospholipidosis (PLD) inducers (AID 1259344; active = well fitted curve in the direction sought with a large enough effect; an effect the other way counts as inactive or inconclusive). A digest of the protocol:
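HepG2 cells on collagen I, attached 4 h at 37 C, were co-treated with compound and LipidTOX Red dye for 24 h at 37 C, then fixed with paraformaldehyde plus Hoechst 33342 and imaged by high-content microscopy for phospholipid accumulation.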

Sequence of Estrogen receptor beta (Homo sapiens) (Q92731 whole entry, looked up): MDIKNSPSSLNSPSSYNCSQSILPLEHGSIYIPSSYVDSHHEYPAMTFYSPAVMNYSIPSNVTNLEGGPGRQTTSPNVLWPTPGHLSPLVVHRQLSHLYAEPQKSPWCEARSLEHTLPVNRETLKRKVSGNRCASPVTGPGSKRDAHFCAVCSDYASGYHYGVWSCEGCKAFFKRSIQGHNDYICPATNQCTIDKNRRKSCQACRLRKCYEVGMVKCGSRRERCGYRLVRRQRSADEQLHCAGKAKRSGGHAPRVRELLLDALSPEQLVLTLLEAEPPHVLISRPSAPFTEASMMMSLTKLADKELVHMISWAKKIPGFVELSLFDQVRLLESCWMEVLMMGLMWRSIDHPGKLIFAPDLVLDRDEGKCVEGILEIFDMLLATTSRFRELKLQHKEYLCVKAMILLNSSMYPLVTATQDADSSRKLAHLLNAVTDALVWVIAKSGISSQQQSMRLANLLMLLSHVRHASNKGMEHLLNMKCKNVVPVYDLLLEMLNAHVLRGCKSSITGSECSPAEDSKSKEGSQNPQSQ
Sequence of Estrogen receptor (Homo sapiens) (P03372 whole entry, looked up): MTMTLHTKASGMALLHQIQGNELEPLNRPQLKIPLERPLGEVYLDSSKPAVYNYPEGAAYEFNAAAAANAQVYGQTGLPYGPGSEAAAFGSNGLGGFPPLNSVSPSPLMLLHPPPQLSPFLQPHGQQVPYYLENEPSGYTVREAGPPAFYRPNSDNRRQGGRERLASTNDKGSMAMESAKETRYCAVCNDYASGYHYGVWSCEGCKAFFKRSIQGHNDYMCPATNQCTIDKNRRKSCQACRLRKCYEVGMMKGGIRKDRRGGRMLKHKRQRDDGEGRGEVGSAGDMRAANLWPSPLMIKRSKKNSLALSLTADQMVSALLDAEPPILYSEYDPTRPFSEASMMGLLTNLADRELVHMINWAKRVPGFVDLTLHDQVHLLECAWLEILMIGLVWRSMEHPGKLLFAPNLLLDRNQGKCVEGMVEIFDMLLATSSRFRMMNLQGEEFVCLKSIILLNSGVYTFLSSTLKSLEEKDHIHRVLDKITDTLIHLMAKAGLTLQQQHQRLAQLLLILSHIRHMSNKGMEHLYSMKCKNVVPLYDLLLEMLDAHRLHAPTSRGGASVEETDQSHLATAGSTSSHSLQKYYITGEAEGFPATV
Sequence of Thyrotropin receptor (Homo sapiens) (P16473 whole entry, looked up): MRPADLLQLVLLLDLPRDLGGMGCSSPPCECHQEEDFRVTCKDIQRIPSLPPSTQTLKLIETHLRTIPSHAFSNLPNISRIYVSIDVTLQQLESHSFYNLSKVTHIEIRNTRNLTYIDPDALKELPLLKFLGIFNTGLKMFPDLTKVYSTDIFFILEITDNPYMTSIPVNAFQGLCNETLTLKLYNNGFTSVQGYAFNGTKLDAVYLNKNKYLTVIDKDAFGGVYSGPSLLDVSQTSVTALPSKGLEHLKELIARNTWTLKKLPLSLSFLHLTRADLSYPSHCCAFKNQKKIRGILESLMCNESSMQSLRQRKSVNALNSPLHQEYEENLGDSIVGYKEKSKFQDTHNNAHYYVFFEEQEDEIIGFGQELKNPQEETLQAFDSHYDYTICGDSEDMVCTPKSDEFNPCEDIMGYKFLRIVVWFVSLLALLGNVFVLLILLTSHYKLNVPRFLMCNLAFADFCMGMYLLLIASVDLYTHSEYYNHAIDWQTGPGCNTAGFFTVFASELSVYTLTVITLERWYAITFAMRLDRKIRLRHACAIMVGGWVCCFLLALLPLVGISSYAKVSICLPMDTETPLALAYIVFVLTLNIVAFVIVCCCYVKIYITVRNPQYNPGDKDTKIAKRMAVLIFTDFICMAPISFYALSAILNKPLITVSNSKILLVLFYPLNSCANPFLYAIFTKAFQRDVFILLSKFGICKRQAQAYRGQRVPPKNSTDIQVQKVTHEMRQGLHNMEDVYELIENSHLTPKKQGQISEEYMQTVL

Turning to `Clc1ccc(Cl)c(Cl)c1Cl`, the Potency entry in experiment [1], in experiment [2], in [3], in [4], in experiment [5] and in [7] was “inactive” each time. Also, the Potency result in experiment [8], in [9], in experiment [10] and in [11] was “inactive” throughout. Further, the molecule was classed as inactive in experiment [6], in [12] and in experiment [13].
`CCCCOCCO`: the Potency result in experiment [1], in experiment [2], in experiment [14], in experiment [3], in experiment [4] and in experiment [5] was “inactive” each time. In addition, the Potency entry in [7], in [10], in experiment [11] and in experiment [16] was “inactive” in each case. The molecule was called inactive in [15], in [6], in experiment [12] and in [13].
As to `CC1=CC[C@H]2C[C@@H]1C2(C)C`, the Potency entry in experiment [1], in experiment [2], in experiment [14], in experiment [3], in experiment [4] and in [5] was “inactive” each time. For the same molecule, the Potency entry in [7], in experiment [8], in experiment [9], in [17], in experiment [10] and in [11] was “inactive” throughout. The Potency entry in experiment [16] is “inactive”. Moreover, the molecule was classed as inactive in experiment [15], in experiment [6], in [12] and in experiment [13].
`CS(=O)(=O)Nc1ccc([N+](=O)[O-])cc1Oc1ccccc1`: the Potency result in [1], in experiment [2], in experiment [3], in [7], in experiment [8] and in experiment [10] was “inactive” in each case. In addition, the Potency result in [11] is “inactive”. Besides, the result in experiment [18], in experiment [6], in experiment [12] and in experiment [13] was inactive.
With `Cc1cc(O)c2c(c1)C(=O)c1cc(O)cc(O)c1C2=O`, the Potency entry in experiment [1], in experiment [14], in experiment [4], in experiment [10] and in experiment [11] was “inactive” throughout. The Potency result was “inactive and 48.6 µM (active)” in experiment [2]; 5.32 µM (active) and 1.93 µM (active) in [3]; “inactive and 54.5 µM (active)” in experiment [5]; 34.4 µM (active) in experiment [7]; 4.86 µM (active) in [8]; 26.7 µM (active) and 30.6 µM (active) in experiment [17]. For the same molecule, the outcome in experiment [15], in experiment [6], in experiment [12] and in [13] was inactive.
On to `CCc1ccccc1O`, for which the Potency result in [1], in experiment [2], in experiment [3], in [4], in experiment [5] and in experiment [7] was “inactive” each time. The Potency entry in experiment [8], in experiment [9], in experiment [17], in experiment [10], in experiment [11] and in experiment [16] was “inactive” in each case. Also, the Potency in experiment [14] is 19.2 µM (active) and inactive. In addition, the call in experiment [6], in [12] and in experiment [13] was inactive.
